Measured values from the supplement of paper PMC10981050.
Several values for one entry are separate records, joined by “and”; a condition that tells them apart may be missing. Identical values can stand only once. Counter-ions that a name gives are not always drawn.

Columns and labels:
Test in all cases: cell viability relative to vehicle control; higher = less cytotoxic
Details in all cases: 10 µM
K562 = test system: K562
Procedure, shortened: (§1)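 Screening covered the Selleck bioactive, kinase and epigenetic probe libraries, less identity-inconsistent compounds, on CRISPR-edited mutant clones and isogenic wild-type clones of four leukaemia lines. Cells, at 2000 per well in 50 µL medium, received a single 10 µM acoustically dispensed dose. After 48 h the supernatant was removed and CellTiter-Glo luminescence was read. Viability was analysed in Genedata Screener as percent of the on-plate vehicle control.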

MARIMO = test system: MARIMO
Procedure, shortened: as §1

MOLM14 = test system: MOLM14
Procedure, shortened: as §1

OCI-AML2 = test system: OCI-AML2
Procedure, shortened: as §1

| Structure (SMILES) | cell viability (K562; SRSF2 genotype: SRSF2 P95H/wt) | cell viability (K562; SRSF2 genotype: SRSF2 wt/wt) | cell viability (MARIMO; SRSF2 genotype: SRSF2 P95H/wt) | cell viability (MARIMO; SRSF2 genotype: SRSF2 wt/wt) | cell viability (MOLM14; SRSF2 genotype: SRSF2 P95H/wt) | cell viability (MOLM14; SRSF2 genotype: SRSF2 wt/wt) | cell viability (OCI-AML2; SRSF2 genotype: P95H/wt) | cell viability (OCI-AML2; SRSF2 genotype: wt/wt) |
| --- | --- | --- | --- | --- | --- | --- | --- | --- |
| O=C(O)C(S)=Cc1c[nH]c2ccc(F)cc12 | 95.6% and 105% | 97% | 109% | 109% | 85.2% | 98.3% | 106% | 103% |
| CC(C)c1cc(C(=O)N2Cc3ccc(CN4CCN(C)CC4)cc3C2)c(O)cc1O | 21.1% and 29.8% | 24% | 28% | 26.9% | 3.31% | 4.31% | 18.1% | 22.8% |
| Nc1ccc(O)c(C(=O)O)c1 [Mesalamine (Lialda)] | 94.9% and 87.4% | 90.1% | 89.8% | 94.7% | 87.3% | 92.1% | 97.2% | 100% |
| CC1(C)S[C@@H]2[C@H](NC(=O)Cc3ccccc3)C(=O)N2[C@H]1C(=O)O.CCN(CC)CCOC(=O)c1ccc(N)cc1 [Penicillin G Procaine] | 107% and 104% | 101% | 104% | 118% | 99.7% | 109% | 97.8% | 99.4% |
| Cn1cnc([N+](=O)[O-])c1Sc1ncnc2[nH]cnc12 [Azathioprine (Azasan, Imuran)] | 53.6% and 63.6% | 34.8% | 82.2% | 87.2% | 85.2% | 81.8% | 87.7% | 92% |
| OCC1OC(Oc2ccc(O)cc2)C(O)C(O)C1O (stereo not drawn) [alpha-Arbutin] | 99.8% and 105% | 98.6% | 104% | 111% | 103% | 109% | 98.8% | 101% |
| O=C1c2c(O)cc(O)cc2OC(c2ccc(O)c(O)c2)C1O (configuration not stated) [Taxifolin (Dihydroquercetin)] | 97.9% and 94.4% | 91.6% | 91.9% | 96.5% | 100% | 101% | 93.5% | 96% |
| CC(C)=CCC/C(C)=C/CC/C(C)=C/CCC(=O)OC/C=C(\C)CCC=C(C)C [Gefarnate] | 106% and 102% | 96.4% | 99.7% | 110% | 96.4% | 102% | 89.7% | 93.5% |
| Clc1ccc(CSC(Cn2ccnc2)c2ccc(Cl)cc2Cl)cc1 (configuration not stated) [Sulconazole Nitrate] | 57.2% and 61.2% | 62.7% | 46.5% | 43.2% | 45.7% | 44.8% | 40% | 45.1% |
| NC(=O)c1cccc(-c2cccc(OC(=O)NC3CCCCC3)c2)c1 | 95.8% and 91.2% | 96.1% | 95% | 92.4% | 99.5% | 99% | 88.6% | 96.4% |
| O=C(Nc1cccc2c(=O)cc(-c3nnn[nH]3)oc12)c1ccc(OCCCCc2ccccc2)cc1 [Pranlukast] | 103% | 104% | 106% | 114% | 101% | 104% | 105% | 113% |
| CC1(N)CCN(c2cnc(-c3cccc(Cl)c3Cl)c(N)n2)CC1 [SHP099 hydrochloride] | 64.7% and 71.4% | 71.9% | 96% | 106% | 29.6% | 22.8% | 25.4% | 38.7% |
| Cn1cc(-c2ccc(S(=O)(=O)n3ccc(/C=C/C(=O)Nc4ccccc4N)c3)cc2)cn1 | 15% and 29.1% | 32% | 6.4% | 5.67% | 7.6% | 2.05% | 8.31% | 8.21% |
| COC(=O)c1ccco1 [Methyl furan-2-carboxylate] | 108% and 99.5% | 113% | 101% | 99.5% | 107% | 110% | 111% | 115% |
| Cc1cc(Nc2cc(N3CCN(C)CC3)nc(Sc3ccc(NC(=O)C4CC4)cc3)n2)n[nH]1 [VX-680 (MK-0457, Tozasertib)] | 16.4% and 18.7% | 14.8% | 53.6% | 38% | 6.03% | 9.53% | 14.4% | 19.3% |
| NC(=S)N/N=C/c1ncccc1N [Triapine] | 75.8% and 77.5% | 76.5% | 20.1% | 15.3% | 6.66% | 1.54% | 13.1% | 15.1% |
| CNCc1ccc(-c2cc(-c3nc(-c4ccc(S(=O)(=O)C(C)C)cc4)cnc3N)on2)cc1 | 3.16% and 2.89% | 1.89% | 0.36% | 0.32% | 0.28% | 0.34% | 0.39% | 0.9% |
| O=C(O)C(Cc1ccccc1[N+](=O)[O-])=NNc1nc(-c2ccc(Cl)c(Cl)c2)cs1 | 95.8% and 93.5% | 87.9% | 94.2% | 114% | 91.8% | 92.2% | 84.8% | 94% |
| CC(=O)c1ccc2c(c1)c1cc(C(C)=O)ccc1n2CCNC(C)C | 5.79% and 17.9% | 9.91% | 5.2% | 2.54% | 2.29% | 0.66% | 4.6% | 20.6% |
| CN(C)c1ccc(-c2nc3ncc(Cl)c(N4CCN(CC(=O)Nc5nccs5)CC4)c3[nH]2)cc1 | 95.8% and 101% | 95.2% | 96.9% | 109% | 78.9% | 87.5% | 92.4% | 95.1% |

| Structure (SMILES) | cell viability (K562; SRSF2 genotype: SRSF2 P95H/wt) | cell viability (K562; SRSF2 genotype: SRSF2 wt/wt) | cell viability (MARIMO; SRSF2 genotype: SRSF2 P95H/wt) | cell viability (MARIMO; SRSF2 genotype: SRSF2 wt/wt) | cell viability (MOLM14; SRSF2 genotype: SRSF2 P95H/wt) | cell viability (MOLM14; SRSF2 genotype: SRSF2 wt/wt) | cell viability (OCI-AML2; SRSF2 genotype: P95H/wt) | cell viability (OCI-AML2; SRSF2 genotype: wt/wt) |
| --- | --- | --- | --- | --- | --- | --- | --- | --- |
| Cc1ccc(NC(=O)C2(c3ccc4c(c3)OC(F)(F)O4)CC2)nc1-c1cccc(C(=O)O)c1 [VX-809 (Lumacaftor)] | 108% and 106% | 112% | 115% | 113% | 109% | 106% | 106% | 122% |
| COc1cc(N2CCC(N(C)C)CC2)ccc1Nc1ncc(Cl)c(Nc2ccccc2P(C)(C)=O)n1 | 41.2% and 62.9% | 34.2% | 34% | 27.2% | 1.15% | 3.56% | 4.59% | 12.3% |
| Nc1cccc(S(=O)(=O)N2CCCN(S(=O)(=O)c3ccc4c(c3)OCCO4)CC2)c1 | 90.8% and 101% | 101% | 96.3% | 98.8% | 90.5% | 97.7% | 101% | 97.5% |
| Nc1ccc(S(=O)(=O)Nc2ccccn2)cc1 [Sulfapyridine (Dagenan)] | 94.3% and 101% | 97.1% | 97.7% | 107% | 103% | 100% | 106% | 97.6% |
| C[C@@H]1O[C@@H](OC[C@H]2O[C@@H](Oc3cc(O)c4c(c3)O[C@H](c3ccc(O)cc3)CC4=O)[C@H](O)[C@@H](O)[C@@H]2O)[C@H](O)[C@H](O)[C@H]1O [Narirutin] | 96.8% and 92.1% | 92.3% | 98.2% | 97.5% | 98.9% | 96.8% | 101% | 99.4% |
| COc1ccc(C2=NC(c3ccc(Cl)cc3)C(c3ccc(Cl)cc3)N2C(=O)N2CCNC(=O)C2)c(OC(C)C)c1 (configuration not stated) [Nutlin-3b] | 90.3% and 93.2% | 89.3% | 87.5% | 97.1% | 77.2% | 86.7% | 84.5% | 89.8% |
| CO[C@H]1O[C@@H]2O[C@@]3(C)CC[C@H]4[C@H](C)CC[C@@H]([C@H]1C)[C@@]24OO3 [Artemether] | 84.4% and 83.7% | 80.4% | 81% | 90.5% | 85.6% | 90.1% | 86.3% | 86.6% |
| COC(=O)C[C@](O)(CCCC(C)(C)O)C(=O)O[C@@H]1C(OC)=C[C@]23CCCN2CCc2cc4c(cc2[C@H]13)OCO4 [Homoharringtonine] | 12.4% and 19.9% | 23% | 9.06% | 4.23% | 1.21% | 1.06% | 5.52% | 11.4% |
| C[C@@](Cc1ccc(O)c(O)c1)(NN)C(=O)O [Carbidopa] | 103% and 92.2% | 101% | 92.1% | 98.2% | 93.3% | 98.4% | 93.9% | 107% |
| COc1cc(O)c(CC=C(C)C)c2c1C(=O)CC(c1ccc(O)cc1)O2 (configuration not stated) [Isoxanthohumol] | 83.1% and 81.6% | 78.3% | 94.3% | 82.2% | 94.7% | 97.7% | 93.7% | 93% |
| COc1cc(C(=O)NC2CCN(C)CC2)ccc1Nc1ncc2c(n1)N(C1CCCC1)CC(F)(F)C(=O)N2C | 24.5% and 48.3% | 44.6% | 31.6% | 26.3% | 15% | 5.38% | 4.16% | 9.85% |
| C/C1=C\CC[C@]23O[C@H]2[C@@H](OC3=O)c2c(C)coc2C1 [Linderane] | 109% and 104% | 112% | 104% | 99.6% | 117% | 108% | 103% | 101% |
| CNC(=O)c1cc(Oc2ccc(NC(=O)Nc3cc(C(C)(C)C)nn3-c3ccc4ncccc4c3)c(F)c2)ccn1 [DCC-2036 (Rebastinib)] | 28.3% and 35.4% | 27.5% | 11.8% | 4.62% | 1.63% | 1.54% | 3.03% | 14% |
| Cn1ncc(Cl)c1-c1cc(C(=O)N[C@H](CN)Cc2ccc(F)c(F)c2)oc1Cl | 73.1% and 71.1% | 79.8% | 64.1% | 59.3% | 31.9% | 31.4% | 51.1% | 50.4% |
| c1ccc2c(CCNc3ccc(Nc4ccncc4)cc3)c[nH]c2c1 | 28.3% and 44.5% | 46% | 21.3% | 44.4% | 0.51% | 0.5% | 0.66% | 2% |
| Cc1nnsc1C(=O)Nc1ccc(-n2nc(C(F)(F)F)cc2C(F)(F)F)cc1 | 78.2% and 82% | 76.3% | 86.6% | 98.2% | 107% | 99.1% | 76.6% | 89.2% |
| CCOC(=O)c1ccc(NC(=O)O[C@H]2[C@H](OC(=O)Nc3ccc4c(c3)OCO4)[C@@H](OC(=O)Nc3ccc4c(c3)OCO4)[C@@H](OC)O[C@@H]2CO)cc1 | 89.5% and 99.2% | 93.3% | 103% | 106% | 100% | 101% | 99.3% | 103% |
| COc1ccc2c(O[C@@H]3C[C@H]4C(=O)N[C@]5(C(=O)NS(=O)(=O)C6CC6)C[C@H]5/C=C\CCCCN(C)C(=O)[C@@H]4C3)cc(-c3nc(C(C)C)cs3)nc2c1C | 70.6% and 60.2% | 62.9% | 61.6% | 75.3% | 79.1% | 71.6% | 55.2% | 58.8% |
| CC(C)=CCC[C@](C)(O[C@@H]1O[C@H](CO)[C@@H](O)[C@H](O)[C@H]1O)[C@H]1CC[C@]2(C)[C@@H]1[C@H](O)C[C@@H]1[C@@]3(C)CC[C@H](O[C@@H]4O[C@H](CO)[C@@H](O)[C@H](O)[C@H]4O[C@@H]4O[C@H](CO)[C@@H](O)[C@H](O)[C@H]4O)C(C)(C)[C@@H]3CC[C@]12C [Ginsenoside Rd] | 99.2% and 91.3% | 93.4% | 94% | 96.8% | 91.8% | 94.5% | 88% | 103% |
